According to the supplement of paper PMC6555819:

Columns and labels:
Test in all cases: PBM binding z-score (relative to random genomic background probes); higher = stronger binding; sequences stand for … in GC…GCGATTGACAGCGTAGAATGAAGG
[1] = system: FXR:RXRa (NR concentration 270 nM, RXRa partner concentration 90 nM)
How it was run: (§1)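 Random background probes are the reference for binding z-scores. These scores derive from regression-normalized fluorescence on custom Agilent 4×180K protein-binding microarrays incubated 1 h with ligand-free nuclear receptor dimers. Binding was detected with antibodies against each partner (one per run).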

[2] = system: LXRa:RXRa (NR concentration 270 nM, RXRa partner concentration 90 nM)
How it was run: as §1

[3] = system: LXRa homodimer (NR concentration 270 nM)
How it was run: as §1

[4] = system: LXRb:RXRa (NR concentration 270 nM, RXRa partner concentration 90 nM)
How it was run: as §1

[5] = system: LXRb homodimer (NR concentration 270 nM)
How it was run: as §1

[6] = system: PPARa:RXRa (NR concentration 270 nM, RXRa partner concentration 90 nM)
How it was run: as §1

[7] = system: PPARg:RXRa (NR concentration 180 nM, RXRa partner concentration 90 nM)
How it was run: as §1

[8] = system: PPARg:RXRa 270nM:90nM, anti-RXR (NR concentration 270 nM, RXRa partner concentration 90 nM)
How it was run: as §1

[9] = system: PPARg:RXRa 30nM:10nM, anti-RXR (NR concentration 30 nM, RXRa partner concentration 10 nM)
How it was run: as §1

[10] = system: PPARg:RXRa 90nM:30nM, anti-RXR (NR concentration 90 nM, RXRa partner concentration 30 nM)
How it was run: as §1

Row | Sequence | PBM binding z-score [1] | PBM binding z-score [2] | PBM binding z-score [3] | PBM binding z-score [4] | PBM binding z-score [5] | PBM binding z-score [6] | PBM binding z-score [7] | PBM binding z-score [8] | PBM binding z-score [9] | PBM binding z-score [10]
1 | GCAGACAGGTGAAACGCAGGTAACTAAGGGTGGC | -0.237 | 0.0308 | -0.755 | -0.289 | -0.873 | 0.88 | 0.651 | -0.421 | -0.539 | -0.453
2 | AGTCAAAGTTCACTAGGTAACGTTAGATTCAGCT | 5.17 | 5.24 | 3.17 | 2.95 | 1.04 | 4.7 | 7.15 | 6.57 | 3.45 | 6.1
3 | AGATTGAGGTTATTAAGATCAGGGAATTGCGGTC | 1.61 | 1.28 | 0.39 | 1.32 | 0.271 | 2.42 | 1.08 | 1.65 | 0.461 | 1.17
4 | TCTGCTAGGTCAGTTGGTCTGCTAACGAGCTGCC | 0.643 | 0.261 | -0.897 | -0.119 | 0.334 | 0.9 | -0.466 | 1.02 | 0.751 | 1.14
5 | ATACCAAGGTGATCGTGAGGACGTTGATACTAAC | 0.587 | 0.135 | -0.00187 | 0.0444 | -0.331 | -0.0562 | 0.622 | 0.0338 | -0.0535 | -0.287
6 | TGTGAAAGTTCAAAGGTAACGTAAGTATCCACAC | 6.55 | 5.73 | 4.61 | 4.36 | 2.11 | 5.49 | 6.77 | 6.84 | 4.1 | 6.25
7 | TCTCGGAGGACACGATAGGTCAGAGCTCGACATC | 1.07 | 1.92 | 0.208 | 0.643 | -0.585 | 1.5 | 0.595 | 1.43 | 2.09 | 1.52
8 | CCTACTGGGCCATCAGGTCAGTGATATCAACGTT | 0.148 | 0.0376 | 0.047 | 0.311 | -0.379 | 1.91 | 2.01 | 2.42 | 0.364 | 1.92
9 | CTCGAAAGGTCGTGCTCAGCTGAGTATACCAAAC | 4.95 | 3.96 | -0.247 | 3.26 | 0.329 | 4.67 | 2.52 | 3.89 | 0.929 | 2.38
10 | ATCTCTAGATAAAGTTCAGTGAAAGATCGATAGA | 0.465 | 1.1 | 1.05 | 0.684 | 0.314 | 1.48 | 2.39 | 3.45 | 1.46 | 3.1
11 | GGAACGAGGGCAAGTTGATAACAGAGTTTGATGG | 0.773 | 0.307 | -0.071 | 0.262 | -0.233 | 1.76 | 1.52 | 1.14 | 0.316 | 1.03
12 | CGTCCAAGGTCAGCAGGTCAGTTAAAGCGACGTG | 6.18 | 4.17 | 0.53 | 3.54 | -0.0511 | 4.97 | 4.14 | 4.73 | 1.44 | 3.28
13 | CGACCTAGGTCATTGACAGGACAGTGAATAGTAA | 5.8 | 4.01 | 0.717 | 2.75 | 0.226 | 4.18 | 3.67 | 3.24 | 0.782 | 2.01
14 | ACTAGCAGGCCTAGGGTCACTCAAGATTAGTCCG | 1.77 | 1.89 | -0.469 | 1.82 | -0.871 | 2.81 | 1.99 | 3.41 | 1.39 | 2.89
15 | AGTCAAAGTTCAACTAGGTAACGTAAGATATGCT | 7.15 | 6.16 | 4.88 | 4.22 | 1.72 | 5.32 | 7.34 | 6.67 | 4.2 | 6.24
16 | TCTATTAGTTGAAGGGTAACCGACGAGTCCGTTT | 1.06 | 1.12 | 0.425 | 1.17 | 0.781 | 1.35 | 0.607 | 2.8 | 4.16 | 3.37
17 | GTACCAAGGTGAATAGGTCGCTGATGAGTAGGCG | 0.713 | 0.531 | -0.254 | 0.0295 | -0.695 | 1.95 | 1.48 | 1.74 | 0.17 | 1.14
18 | ATCTCTAGGTACGACTCAGTTCAGTGAAGAACGC | 0.373 | 0.42 | 0.735 | 0.686 | 1.15 | 0.0584 | 0.161 | 0.105 | 0.235 | -0.098
19 | TAGCCTAGGTCATGGGGCCAGTATAGTACGCATC | 4.54 | 3.52 | 0.182 | 2.77 | 0.0614 | 4.31 | 3.62 | 3.29 | 0.919 | 2.66
20 | ACCAGTTGGTCAGCTGAGGTCACACACAATTCGG | 4.09 | 3.33 | 2.22 | 3.21 | 0.296 | 3.54 | 1.58 | 2.14 | 0.389 | 1.17
21 | GCTTGTAGATCAAGGCTAAGAAAGACTAAGCTAA | -1.48 | -0.741 | -0.903 | -0.837 | -0.875 | -0.665 | -0.447 | -0.418 | -0.329 | -0.359
22 | ACTTACGGGTCAACGAGGTTATCGCACGCGTATA | 7.3 | 5.42 | 1.07 | 4.36 | 1.13 | 5.83 | 5.87 | 5.69 | 2.32 | 4.5
23 | CCTAGCAGGCCAATCTTGGTCACTCAAGGCTTGA | -0.234 | -0.221 | -0.7 | -0.577 | -0.715 | -0.114 | -0.277 | -0.609 | -0.894 | -0.992
24 | TCTGCGAGGTCAGTTGGTCAGCTAACGAGCTGCC | 4.64 | 3.16 | 0.00554 | 2.69 | 1.26 | 3.99 | 2.69 | 3.5 | 1.59 | 2.61
